Several values for one entry are separate records, joined by “and”; a condition that tells them apart may be missing. Identical values can stand only once. Results filed as inconclusive are left out. A call without a number means that no potency is given here. Some structures have more than one record in an assay (separate samples or runs), and their calls can disagree. Activity calls are given as the source filed them. Calls follow the shape of the dose curve; as a rule, active = well fitted curve in the direction sought with a large enough effect; inconclusive = small, poorly fitted or top-dose-only effect, or another doubt; inactive = no such curve, though single readings can be large; an effect the other way counts as inactive or inconclusive.
Key:
[1] = P-glycoprotein substrates identified in KB-8-5-11 adenocarcinoma cell line, qHTS therapeutic library screen (AID 1346987); also: nearly all actives have a fitted effect of over 65% in size
In short: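 P-gp-mediated resistance screen: KB-8-5-11 cells treated 72 h with compounds in dose-response. CellTiter-Glo viability.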

[2] = NS1 protein of Zika virus - qHTS assay to identify small molecule inhibitors in human HEK 293 cells (AID 1347053); also: nearly all actives have a fitted effect of over 55% in size
In short: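 HEK 293; 20 h pre-culture, 37 C/5% CO2; cpd 1 h pre-infection; ZIKV MR766, MOI = 0.5, 24 h, 37 C; TR-FRET NS1 readout (two anti-NS1 Abs); norm. to no-virus vs infected.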

[3] = qHTS of pediatric cancer cell lines to identify multiple opportunities for drug repurposing: Primary screen for TC32 cells (AID 1347089); also: nearly all actives have a fitted effect of over 60% in size
In short: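 TC32 cells, 500-1,000/well in growth medium, compound-treated 48 h at 37 °C; viability from CellTiter-Glo luminescence. Primary screen: MIPE 11-point (0.78 nM–46 µM final), NPC 8-point (0.59 nM–46 µM final); confirmatory at 11-point dilutions.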

[4] = qHTS of pediatric cancer cell lines to identify multiple opportunities for drug repurposing: Primary screen for DAOY cells (AID 1347090); also: nearly all actives have a fitted effect of over 55% in size; as to activity change, negative = cytotoxic: series mostly up to about 46 µM
In short: (§1)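 Viability measured as metabolically active cells via CellTiter-Glo luminescence following 48 hours of compound exposure, 11-point dilutions in confirmatory testing. 500-1,000 cells/well plated 5 hours before dosing; controls were DMSO and 2.3 µM bortezomib.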

[5] = qHTS of pediatric cancer cell lines to identify multiple opportunities for drug repurposing: Primary screen for SJ-GBM2 cells (AID 1347091)
In short: as §1

[6] = qHTS of pediatric cancer cell lines to identify multiple opportunities for drug repurposing: Primary screen for A673 cells (AID 1347092); also: nearly all actives have a fitted effect of over 45% in size
In short: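 A673 cells (500-1,000 cells/well) were treated 48 hours at 37 degrees C with compounds at 11-point (0.78 nM to 46 µM) or 8-point (0.59 nM to 46 µM) dilutions. Viability read by CellTiter-Glo luminescence; concentration-response curves fitted.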

[7] = qHTS of pediatric cancer cell lines to identify multiple opportunities for drug repurposing: Primary screen for SK-N-MC cells (AID 1347093); as to activity change, negative = cytotoxic: series mostly up to about 46 µM
In short: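 Metabolically active cells were quantified by ATP-dependent luminescence (CellTiter-Glo, 15 min at room temperature) following 48 h treatment. Cells had been plated at 500-1,000 per well and settled for 5 h beforehand.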

[8] = qHTS of pediatric cancer cell lines to identify multiple opportunities for drug repurposing: Primary screen for BT-37 cells (AID 1347094); as to activity change, negative = cytotoxic: series mostly up to about 57 µM
In short: (§2)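 Plated cells (500-1,000 per well, growth media) were allowed to settle for 5 hours, treated with compound dilutions for 48 hours, then lysed with CellTiter-Glo for 15 min at room temperature before luminescence reading.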

[9] = qHTS of pediatric cancer cell lines to identify multiple opportunities for drug repurposing: Primary screen for NB-EBc1 cells (AID 1347095)
In short: as §2

[10] = qHTS of pediatric cancer cell lines to identify multiple opportunities for drug repurposing: Primary screen for U-2 OS cells (AID 1347096); also: nearly all actives have a fitted effect of over 50% in size
In short: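 Viability after 48 h compound treatment at 37C, 500-1,000 cells/well, read as ATP luminescence with CellTiter-Glo. Primary screens used 11-point (MIPE, 0.78 nM-46 µM) or 8-point (NPC, 0.59 nM-46 µM) final concentrations; follow-up screens used 11-point dilutions.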

[11] = qHTS of pediatric cancer cell lines to identify multiple opportunities for drug repurposing: Primary screen for Saos-2 cells (AID 1347097); also: nearly all actives have a fitted effect of over 40% in size
In short: as §2

[12] = qHTS of pediatric cancer cell lines to identify multiple opportunities for drug repurposing: Primary screen for SK-N-SH cells (AID 1347098); also: nearly all actives have a fitted effect of over 65% in size;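 as to activity change, negative = cytotoxic: DMSO served as neutral control and bortezomib at 2.3 µM as positive control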
In short: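 Cells (500-1,000/well) rested 5 h, then received compounds for 48 h; metabolically active cells were measured by CellTiter-Glo luminescence. Final concentrations spanned up to 46 µM (MIPE, 11-point) or 0.59 nM-46 µM (NPC, 8-point) in primary screens, 11-point in follow-ups.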

[13] = qHTS of pediatric cancer cell lines to identify multiple opportunities for drug repurposing: Primary screen for NB1643 cells (AID 1347099); also: nearly all actives have a fitted effect of over 50% in size
In short: as §2
Potency is read from the fitted curve at half-maximal effect.

With Nc1ccc(S(N)(=O)=O)cc1 the Potency [1] was “inactive”, the Potency [2] was “inactive” and the Potency [3] was “inactive”. For the same compound, the Potency [4] was “inactive”, the Potency [5] was “inactive” and the Potency [6] was “inactive”. For the same compound, the Potency [7] was “inactive”, the Potency [8] was “inactive” and the Potency [9] was “inactive”. For the same compound, the Potency [10] was “inactive”, the Potency [11] was “inactive” and the Potency [12] was “inactive”. For the same compound, the Potency [13] was “inactive”.
In the case of Oc1ccc(OCc2ccccc2)cc1, the Potency [1] is reported as “inactive”, the Potency [2] is reported as “inactive” and the Potency [3] is reported as “inactive”. For the same compound, the Potency [4] was “inactive”, the Potency [5] was “inactive” and the Potency [6] was “inactive”. The Potency [7] was “inactive”, the Potency [8] was “inactive” and the Potency [9] was “inactive”. The Potency [10] was “inactive”, the Potency [11] was “inactive” and the Potency [12] was “inactive”. The Potency [13] was “inactive”.
For Cc1ncc([N+](=O)[O-])n1CC(C)O (stereo not given), the Potency [1] was “inactive”, the Potency [2] was “inactive” and the Potency [3] was “inactive”. The Potency [4] was “inactive”, the Potency [5] was “inactive” and the Potency [6] was “inactive”. For the same compound, the Potency [7] was “inactive”, the Potency [8] was “inactive” and the Potency [9] was “inactive”. The Potency [10] was “inactive”, the Potency [11] was “inactive” and the Potency [12] was “inactive”. The Potency [13] was “inactive”.
In the case of Cc1cc2c(s1)Nc1ccccc1N=C2N1CCN(C)CC1, the Potency [1] is reported as “inactive”, the Potency [2] is reported as “inactive” and the Potency [3] is reported as “inactive”. The Potency [4] was “inactive”, the Potency [5] was “inactive” and the Potency [6] was “inactive”. The Potency [7] was “inactive”, the Potency [8] was “inactive” and the Potency [9] was “inactive”. For the same compound, the Potency [10] was “inactive”, the Potency [11] was “inactive” and the Potency [12] was “inactive”. The Potency [13] was “inactive”.
For O=C(NCCO[N+](=O)[O-])c1cccnc1, the Potency [1] was “inactive”, the Potency [2] was “inactive” and the Potency [3] was “inactive”. The Potency [4] was “inactive”, the Potency [5] was “inactive” and the Potency [6] was “inactive”. The Potency [8] was “inactive”, the Potency [9] was “inactive” and the Potency [10] was “inactive”. The Potency [11] was “inactive” and the Potency [12] was “inactive”.
With O=C(O)c1cn(-c2ccc(F)cc2)c2cc(N3CCNCC3)c(F)cc2c1=O the Potency [1] was “inactive”, the Potency [2] was “inactive” and the Potency [3] was “inactive”. For the same compound, the Potency [4] was “inactive”, the Potency [5] was “inactive” and the Potency [6] was “inactive”. The Potency [7] was “inactive”, the Potency [8] was “inactive” and the Potency [9] was “inactive”. For the same compound, the Potency [10] was “inactive”, the Potency [11] was “inactive” and the Potency [12] was “inactive”. For the same compound, the Potency [13] was “inactive”.
With c1ccc2[nH]c(-c3cscn3)nc2c1 the Potency [1] was “inactive”, the Potency [2] was “inactive” and the Potency [3] was “inactive”. For the same compound, the Potency [4] was “inactive”, the Potency [5] was “inactive” and the Potency [6] was “inactive”. For the same compound, the Potency [8] was “inactive”, the Potency [9] was “inactive” and the Potency [10] was “inactive”. For the same compound, the Potency [11] was “inactive”, the Potency [12] was “inactive” and the Potency [13] was “inactive”.
With O=C(CS(=O)Cc1ccco1)NCC=CCOc1cc(CN2CCCCC2)ccn1 (stereo not given) the Potency [1] was “inactive”, the Potency [2] was “inactive” and the Potency [3] was “inactive”. The Potency [4] was “inactive”, the Potency [5] was “inactive” and the Potency [6] was “inactive”. For the same compound, the Potency [8] was “inactive”, the Potency [9] was “inactive” and the Potency [10] was “inactive”. The Potency [11] was “inactive”.
For CCN(CCO)CCCC(C)Nc1ccnc2cc(Cl)ccc12 (stereo not given), the Potency [1] was “inactive”, the Potency [2] was “inactive” and the Potency [3] was “inactive”. The Potency [4] was “inactive”, the activity change, negative = cytotoxic [5] was 13.4% [at 4.84 µM] (inactive) and the Potency [7] was 2.96 µM (active). For the same compound, the activity change, negative = cytotoxic [7] was -1.47% [at 4.84 µM] (inactive), the Potency [8] was 3.85 µM (active) and the activity change, negative = cytotoxic [8] was 5.71% [at 6.03 µM] (inactive). For the same compound, the Potency [9] was 1.18 µM (active), the activity change, negative = cytotoxic [9] was 13.9% [at 4.84 µM] (inactive) and the Potency [10] was “inactive”. For the same compound, the Potency [11] was “inactive”, the activity change, negative = cytotoxic [12] was -2.15% [at 6 µM] (inactive) and the activity change, negative = cytotoxic [13] was 19.4% [at 4.84 µM] (inactive).
For CC[C@]1(O)C[C@H]2CN(CCc3c([nH]c4ccccc34)[C@@](C(=O)OC)(c3cc4c(cc3OC)N(C=O)[C@H]3[C@@](O)(C(=O)OC)[C@H](OC(C)=O)[C@]5(CC)C=CCN6CC[C@]43[C@@H]65)C2)C1, the Potency [1] was 1.05 µM (active), the Potency [2] was 1.18 µM (active) and inactive and the Potency [3] was 33 nM (active) and 83.6 nM (active). The Potency [4] was 59 nM (active) and 26.6 nM (active), the Potency [5] was 1 nM (active) and 84.1 nM (active) and the Potency [6] was 4.7 nM (active) and 5.3 nM (active). The Potency [7] was 11.8 nM (active) and 6.7 nM (active), the Potency [8] was 21.7 nM (active) and 17.4 nM (active) and the Potency [9] was 9.3 nM (active) and 237 nM (active). For the same compound, the Potency [11] was 23.5 nM (active).
With CN(C)c1ccc2nc3ccc(=[N+](C)C)cc-3sc2c1 the Potency [1] was 3.32 µM (active) and 6.51 µM (active), the Potency [2] was “inactive” and the Potency [3] was 16.5 µM (active) and 21 µM (active). The Potency [4] was 2.35 µM (active) and 6.68 µM (active), the Potency [5] was 3.32 µM (active) and 2.66 µM (active) and the Potency [6] was 9.35 µM (active) and 8.41 µM (active). The Potency [7] was 1.18 µM (active) and 1.19 µM (active), the Potency [8] was 19.3 µM (active) and 15.5 µM (active) and the Potency [9] was 2.09 µM (active) and 2.66 µM (active). The Potency [10] was 10600 nM (active), the Potency [11] was 1.48 µM (active) and 2.66 µM (active) and the Potency [12] was 3.41 µM (active) and 5.45 µM (active). The Potency [13] was 10600 nM (active).
With Cc1nccn1CC1CCc2c(c3ccccc3n2C)C1=O (stereo not given) the Potency [1] was “inactive”, the Potency [2] was “inactive” and the Potency [3] was “inactive”. The Potency [4] was “inactive”, the Potency [5] was “inactive” and the Potency [6] was “inactive”. The Potency [7] was “inactive”, the Potency [8] was “inactive” and the Potency [9] was “inactive”. The Potency [10] was “inactive” and the Potency [12] was “inactive”.
In the case of CC(C)[C@H](N)C(=O)OCCOCn1cnc2c(=O)[nH]c(N)nc21, the Potency [1] is reported as “inactive”, the Potency [2] is reported as “inactive” and the Potency [3] is reported as “inactive”. For the same compound, the Potency [4] was “inactive”, the Potency [5] was “inactive” and the Potency [6] was “inactive”. The Potency [7] was “inactive”, the Potency [8] was “inactive” and the Potency [9] was “inactive”. For the same compound, the Potency [10] was “inactive”, the Potency [11] was “inactive” and the Potency [12] was “inactive”. The Potency [13] was “inactive”.
